Inconclusive results are not listed. Where a call stands in place of a potency, no number is given. The source made the active and inactive calls. The call rests on the fitted dose curve; in most records, active means well fitted curve in the direction sought with a large enough effect; inconclusive means small, poorly fitted or top-dose-only effect, or another doubt; inactive means no such curve, though single readings can be large; an effect the other way counts as inactive or inconclusive.
Potency means the concentration at half of the fitted maximal effect.

One assay is described as follows: qHTS of pediatric cancer cell lines to identify multiple opportunities for drug repurposing: Confirmatory screen for BT-12 cells (AID 1347112). Further: nearly all actives have a fitted effect of over 55% in size. As to conditions: BT-12 rhabdoid tumor cells, viability; series mostly up to 45.9 µM. In outline: (§1)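 Cells (500-1,000/well) in growth media were settled 5 h at 37 degrees C, then given compounds for 48 h. Viability was read as CellTiter-Glo luminescence. Primary runs used MIPE at 11 points (0.78 nM-46 µM) and NPC at 8 points (0.59 nM-46 µM); follow-ups used 11 points.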
As to `C[C@H](c1ccc(F)cc1CCCC(=O)O)N(c1cc(F)ccc1F)S(=O)(=O)c1ccc(Cl)cc1`, the Potency result was “inactive”.
On to `CC(C)CN(C[C@@H](O)[C@H](Cc1ccccc1)NC(=O)O[C@H]1CO[C@H]2OCC[C@H]21)S(=O)(=O)c1ccc(N)cc1`, for which the Potency result was “inactive”.
With `CNC(=O)[C@H](CC1=CN=C2C=CCC=C12)NC(=O)[C@@H](CC(=O)NO)CC(C)C`, the Potency was 2610 nM (active).
The same measure, in the same setting: the value for `CN(C)CCN(C)C(=O)c1ccc(NC(=O)Nc2ccc(-c3nc(N4CCOCC4)c4ccn(CC(F)(F)F)c4n3)cc2)cc1` was 18500 nM (active); that for `Cc1ccccc1-n1c(Cn2nc(-c3cccc(O)c3)c3c(N)ncnc32)nc2cccc(C)c2c1=O` was “inactive”.
With `CO[C@H]1/C=C\O[C@@]2(C)Oc3c(C)c(O)c4c(O)c(c5c(nc6cc(C)ccn65)c4c3C2=O)NC(=O)C(C)=CC=C[C@H](C)[C@H](O)[C@@H](C)[C@@H](O)[C@@H](C)[C@H](OC(C)=O)[C@H]1C`, the Potency entry is “inactive”.
As to `C[C@@H]1C[C@H]2[C@@H]3CCC4=CC(=O)C=C[C@]4(C)[C@@]3(F)[C@@H](O)C[C@]2(C)[C@@]1(O)C(=O)CO`, the Potency entry was “inactive”.
Still for that read-out and setting: the value for `CC(=O)N1CCN(c2ccc(OCc3nn(C)c(C)c3-c3cccc4c(CCCOc5cc(C)c(Cl)c(C)c5)c(C(=O)O)n(Cc5cccnc5)c34)cc2)CC1` was “inactive”.
Regarding `CC[C@H](NC(=O)[C@H](C)NC)C(=O)N1C[C@@H](O)C[C@H]1Cc1c(-c2[nH]c3cc(F)ccc3c2C[C@H]2C[C@H](O)CN2C(=O)[C@H](CC)NC(=O)[C@H](C)NC)[nH]c2cc(F)ccc12`, the Potency was 18500 nM (active).

A short description of another assay: qHTS of pediatric cancer cell lines to identify multiple opportunities for drug repurposing: Confirmatory screen for LAN-5 cells (AID 1347113). Further: nearly all actives have a fitted effect of over 65% in size. As to conditions: LAN-5 neuroblastoma cell viability; series mostly up to 45.9 µM. Summed up:
as §1
In general terms: Quantitative high-throughput screening tests each substance at several concentrations.
On to `C[C@@]1(C(=O)Nc2ccc(F)nc2)CCCN1c1nc(Nc2cc(C3CC3)[nH]n2)c2cccn2n1`, for which the Potency was 147 nM (active).
With `CCOC(=O)[C@H](CCc1ccccc1)N[C@@H](C)C(=O)N1CCCC1C(=O)O` (stereo not given in full), the Potency is 9270 nM (active).
For the compound `COC(=O)Nc1ccc(-c2nc(N3CCOCC3)c3cnn(C4CCN(C(=O)OC)CC4)c3n2)cc1`, the Potency was 8270 nM (active).
For `C[C@H](c1ccc(F)cc1CCCC(=O)O)N(c1cc(F)ccc1F)S(=O)(=O)c1ccc(Cl)cc1`, the Potency entry was “inactive”.
Same read-out and setting: the value for `Nc1ncnc2c1ncn2[C@@H]1O[C@H](CO)[C@@H](O)[C@@H]1O` was 13100 nM (active); that for `COc1cc([C@@H]2c3cc4c(cc3[C@@H](O[C@@H]3O[C@@H]5CO[C@@H](C)O[C@@H]5[C@H](O)[C@@H]3O)[C@H]3COC(=O)[C@H]23)OCO4)cc(OC)c1O` was 1470 nM (active); that for `CCC[C@H](Nc1nc(-c2ccc(NC(=O)NCC)c(OC)c2)ncc1C)c1cccnc1` was 414 nM (active).
For the compound `CN(C)CCN(C)C(=O)c1ccc(NC(=O)Nc2ccc(-c3nc(N4CCOCC4)c4ccn(CC(F)(F)F)c4n3)cc2)cc1`, the Potency was 414 nM (active).
On the same count and under the same terms, the value for `CC(C)n1c(C=C[C@H](O)C[C@H](O)CC(=O)O)c(-c2ccc(F)cc2)c2ccccc21` was “inactive”; that for `Cc1ccccc1-n1c(Cn2nc(-c3cccc(O)c3)c3c(N)ncnc32)nc2cccc(C)c2c1=O` was “inactive”; that for `CO[C@H]1/C=C\O[C@@]2(C)Oc3c(C)c(O)c4c(O)c(c5c(nc6cc(C)ccn65)c4c3C2=O)NC(=O)C(C)=CC=C[C@H](C)[C@H](O)[C@@H](C)[C@@H](O)[C@@H](C)[C@H](OC(C)=O)[C@H]1C` was “inactive”.
The same measure, in the same setting: the value for `C[C@@H]1C[C@H]2[C@@H]3CCC4=CC(=O)C=C[C@]4(C)[C@@]3(F)[C@@H](O)C[C@]2(C)[C@@]1(O)C(=O)CO` was “inactive”.
The same measure, in the same setting: the value for `COc1cc2nccc(Oc3ccc(NC(=O)Nc4cc(C)on4)c(Cl)c3)c2cc1OC` was “inactive”; that for `CC(=O)N1CCN(c2ccc(OCc3nn(C)c(C)c3-c3cccc4c(CCCOc5cc(C)c(Cl)c(C)c5)c(C(=O)O)n(Cc5cccnc5)c34)cc2)CC1` was “inactive”.
Consider `CCNC(=O)c1noc(-c2cc(C(C)C)c(O)cc2O)c1-c1ccc(CN2CCOCC2)cc1`, for which the Potency is 52.2 nM (active).
Still for that read-out and setting: the value for `Nc1ccc(-c2ccc3ncc4ccc(=O)n(-c5cccc(C(F)(F)F)c5)c4c3c2)cn1` was 165 nM (active).

(Values after PubChem BioAssay (NCATS).)
